From PubChem BioAssay AID977607 (Broad Institute, 2014)
Screen size: about 1,500 compounds; about 460 (31%) were called active. Another 1% or so got no clear call; they are omitted.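 How the source made its calls: active means curve reaches 40% activation over neutral controls at an AC40 no higher than the top valid tested concentration; inconclusive means no clear call, values can overlap the other calls; inactive means signal moving opposite to the expected increase, and the rest.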 These entries were drawn from the full list. Measured potencies and affinities stand elsewhere.

Assay: GLuc-reported insulin release enhancers, glucose-stimulated beta cells – cell-based, INS-1E, Gaussia luciferase, luminescence, cherry-pick, set 2, dose response (AID 977607);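 further: 0% = median of the plate neutral control wells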
Conditions: INS-1E GLuc insulin secretion reporter, 2-3 h, active compounds read high; at 35 µM, 100% = signal doubled over neutral wells unless noted

Max activation, inactive:
CCOC(=O)c1c(N)c(C#N)c2n1CCCC2 -17% [at 0.0016 µM, 100% = signal doubled over neutral wells]
O=C(O)c1c(NC(=O)N2CCOCC2)sc2c1CCCC2 -10.1% [at 0.0016 µM, 100% = signal doubled over neutral wells]
CCOc1ccc(C(=O)NCC(=O)OCCN2C(=O)c3ccccc3C2=O)cc1OCC -25.4% [at 0.135 µM, 100% = signal doubled over neutral wells]
O=S(=O)(NCC1CCCO1)c1ccc(Cl)nc1 (stereo not drawn) -19.6% [at 3.8 µM, 100% = signal doubled over neutral wells]
CCCCNC(=O)C1(C)CCN1C(=O)c1cc2ccccc2s1 (stereo not drawn) -22.6% [at 3.8 µM, 100% = signal doubled over neutral wells]
Cc1noc(C)c1S(=O)(=O)NC(=O)C1(C)CCN1C(=O)C1(c2ccc(Cl)cc2)CCC1 (stereo not drawn) -18.9% [at 0.135 µM, 100% = signal doubled over neutral wells]
CC1(C(=O)N2CCCCC2)CCN1C(=O)C1(c2ccccc2)CC1 (stereo not drawn) -16.5% [at 0.046 µM, 100% = signal doubled over neutral wells]
CCSc1ncnc2c(C#N)c3n(c12)CCCCC3 -11.2% [at 0.005 µM, 100% = signal doubled over neutral wells]
Cc1cc(=O)[nH]c2c1c(C)nn2C1CCCC1 -15.7% [at 1.2 µM, 100% = signal doubled over neutral wells]
CCCCOc1ccc(-c2nnn(CC(=O)c3c[nH]c4ccccc34)n2)cc1 -22.5%
CCN1CCN(c2ccc(S(=O)(=O)N3CCCCC3)cc2NC(=O)c2cc3ccccc3o2)CC1 -44.3%
Cc1cccc(C)c1NC(=O)C1c2ccccc2Oc2ccccc21 22.9%
CCCCOC(=O)c1cc(-c2ccc(/C=N/n3cnnc3)o2)ccc1Cl 9.8% [at 1.2 µM, 100% = signal doubled over neutral wells]
O=C(CNC(=O)c1ccco1)N/N=C/c1ccc(C(=O)O)cc1 52.9% [at 11 µM, 100% = signal doubled over neutral wells]
O=C(CCN1CCOCC1)c1ccc(N2CCCCC2)cc1 -35% [at 3.8 µM, 100% = signal doubled over neutral wells]
CC(C)Oc1ccc(C(=O)CCN2CCOCC2)cc1 -16%
O=C(c1ccc2c(c1)OCO2)N1CCc2ccccc2C1 14.5%
CC(=O)NC1C(=O)N(CCN2CCOCC2)c2ccc(Br)cc21 (stereo not drawn) -15.1% [at 3.8 µM, 100% = signal doubled over neutral wells]
CC1(c2ccc(OC(F)F)cc2)NC(=O)N(CC(=O)Nc2cccc(S(N)(=O)=O)c2)C1=O (stereo not drawn) -16.7%
C=CCN(CC=C)S(=O)(=O)c1ccc(C(=O)Nc2sc3c(c2C(N)=O)CCCCC3)cc1 -33.8% [at 3.8 µM, 100% = signal doubled over neutral wells]
C[C@H](O)[C@@H]1CN2CCc3ccc(-c4ccc5c(c4)OCO5)cc3[C@@H]2C[C@@H]1N(C)C(=O)c1cccc(Cl)c1 18.9% [at 0.42 µM, 100% = signal doubled over neutral wells]
CC(C(=O)N1CCC(C(N)=O)CC1)N(c1ccc(Oc2ccccc2)cc1)S(C)(=O)=O (stereo not drawn) 28.2% [at 0.42 µM, 100% = signal doubled over neutral wells]
COc1ccc(CCNC(=O)CCc2ccccc2O)cc1OC -17.8% [at 0.005 µM, 100% = signal doubled over neutral wells]
COc1ccc(CCNC(=O)CCc2ccccc2)cc1OC -19.6% [at 0.42 µM, 100% = signal doubled over neutral wells]
CC(=O)NCCNC(=O)CNC(=O)c1ccc(Cl)cc1 -16.4% [at 0.0016 µM, 100% = signal doubled over neutral wells]
CCNc1nc(NC(C)CC)nc(ON=C(C)C)n1 (stereo not drawn) 31.8%
COCCN(CCOC)Cc1cc(=O)oc2cc(C)c(C)cc12 -22.4% [at 0.046 µM, 100% = signal doubled over neutral wells]
COc1cccc2cc(-c3cc(=O)oc4cc(C)c(O)cc34)oc12 15.9% [at 3.8 µM, 100% = signal doubled over neutral wells]
O=C(NCCN1CCN(C(=O)c2ccccc2Cl)CC1)C(=O)NCc1ccccc1 23.3% [at 0.005 µM, 100% = signal doubled over neutral wells]
CC(O)c1nc2ccc(Cc3ccc4nc(C(C)O)[nH]c4c3)cc2[nH]1 (stereo not drawn) -15% [at 0.0016 µM, 100% = signal doubled over neutral wells]
CCNc1nc(NC(C)C)nc(N(C)C#N)n1 18.9%
O=C(NN=C1CCCC1)c1cc(-c2ccccc2)n[nH]1 -11.9% [at 1.2 µM, 100% = signal doubled over neutral wells]
COc1ccc(/C=N/NC(=O)c2cc(-c3ccc4c(c3)OCO4)n[nH]2)cc1OC 26.5% [at 3.8 µM, 100% = signal doubled over neutral wells]
